Out of some 370,000 compounds screened, about 1,100 (0.3%) were called active. Shown is part of a subset that was picked to be rich in actives. Values without a mark were called inactive. No stated cut-off is given here; in the data, active means inhibition above about 13%; inactive means the rest.
biological target: Methyl-CpG-binding domain protein 2 (Homo sapiens) (UniProt Q9UBB5); assay: inhibitors of MBD2 binding to methylated DNA, primary screen, biochemical, TR-FRET, DNA-binding domain, human (AID 686964); details: MBD2 binding to methylated oligonucleotide, at 4.4 µM, active compounds read high
Sequence (Q9UBB5 whole entry, looked up, the tested form may be a part): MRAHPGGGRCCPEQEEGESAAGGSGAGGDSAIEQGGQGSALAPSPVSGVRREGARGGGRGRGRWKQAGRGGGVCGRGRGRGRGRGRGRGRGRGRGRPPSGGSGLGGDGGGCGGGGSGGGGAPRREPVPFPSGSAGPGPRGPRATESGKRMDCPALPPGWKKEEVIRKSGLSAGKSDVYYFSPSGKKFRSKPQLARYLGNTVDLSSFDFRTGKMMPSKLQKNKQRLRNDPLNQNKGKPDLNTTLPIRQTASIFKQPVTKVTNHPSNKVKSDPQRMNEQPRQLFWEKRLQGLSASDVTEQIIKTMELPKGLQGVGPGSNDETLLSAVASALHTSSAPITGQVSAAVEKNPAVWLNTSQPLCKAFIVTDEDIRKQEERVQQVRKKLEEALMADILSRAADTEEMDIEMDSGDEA

Compound | inhibition
CC(C)(C)[C@]1(O)C[C@@H]2OC(=O)C[C@@]23C(=O)O[C@@H]2OC(=O)[C@H](O)[C@]213 | -1.05%
CN(C)C(=O)Oc1cc(=O)n2c3c(cccc13)CCC2 | -1%
Cc1ccccc1CCC[C@@H](CC1CCCCC1)CN(C)C(=O)Oc1ccccc1 | -0.69%
COC(=O)C1=C(c2ccccc2OCc2ccccc2)C[C@@H]2CC[C@H]1N2C(=O)NCc1ccc(OC)cc1 | -6.77%
CSc1ccc(C(=O)C2CCCN(Cc3ccn[nH]3)C2)cc1 (stereo not given) | -7.23%
O=C(O)CCn1cc(C=C2C(=O)NC(=S)NC2=O)c(-c2cccc(Br)c2)n1 | 2.88%
COP(=O)(Sc1ccccc1)C(Cc1ccccc1)NC(=O)OCc1ccccc1 (stereo not given) | 1.01%
O=C1NC(=O)N(Cc2ccco2)C(=O)/C1=C\c1ccc(-c2ccc(F)cc2)o1 | 31.9% (active)
CO[C@H]([C@H](C)/C=C/N(C)C=O)[C@@H](C)C(=O)CC[C@H](C)[C@H](O)[C@H](C)[C@H]1OC(=O)/C=C/C(C)=C/[C@H](O)[C@H](OC)C[C@@H]2C=CC[C@@H](C[C@H](OC)[C@@]3(CO3)[C@@H](OC)C[C@@H](OC)[C@@H]1C)O2 | 3.68%
COc1cc2nc(N3CCN(C(=O)[C@@H]4CCCO4)CC3)nc(N)c2cc1OC | 2.48%
CC(C)c1ccc(-n2c(O)c(/C=N/N3CCOCC3)c(=O)[nH]c2=S)cc1 | -0.85%
COc1ccc(N2C(=O)/C(=C/c3ccco3)C(=O)NC2=S)cc1 | 32% (active)
Cc1ccnc(-n2c(C)cc(/C=C3\C(=O)NC(=S)N(C)C3=O)c2C)c1 | -7.85%
Cc1cc(/C=C2/C(=O)NC(=O)N(Cc3ccco3)C2=O)c(C)n1-c1ccc(C(=O)O)cc1 | 23.8% (active)
O=C(O)C1CSC(c2cccnc2)N1 (stereo not given) | -2.74%

— PubChem BioAssay AID686964 (The Scripps Research Institute Molecular Screening Center, 2013)
